The panel holds about 83,000 compounds, 20% with a hit somewhere; the sample as a whole holds those more often.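 Step 1: grow cells in 96-well plates. Step 2: add test compound at a single concentration. Step 3: incubate 48 h. Step 4: record percent growth.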 Values without a mark were called inactive. Activity calls are given as the source filed them.

This passage reports growth results from PubChem BioAssay (NCI).

In this test the test system is UACC-62 melanoma. The test is described as follows: NCI-60 one-dose screen, 48 h (100 = growth as untreated, 0 = no growth, -100 = all killed). The settings on record: 10 µM unless noted. The procedure:
Growth inhibition of the UACC-62 human tumor cell line is measured as a screen for anti-cancer activity. Cells are grown in 96 well plates and exposed to the test compound for 48 hours. Compounds are tested at a single concentration, which is 10^-5 M for most compounds. The reported endpoint is percent growth (GI% or GIPRCNT), where numbers from 0 - 100% represent growth inhibition, and numbers from -100% - 0 represent cell death. For example, a value of 40 represents 60% growth inhibition. A value of 0 means no net growth occurred over the course of the experiment. A value of -40 indicates 40% of cells at the beginning of the experiment died by the end of the experiment. A value of -100 means all cells are dead at the end of the experiment.
NCI-60 Human Tumor Cell Lines Screen was performed using the standard one-dose NCI protocol, which is described in more detail at https://dtp.cancer.gov/discovery_development/nci-60/default.htm.
Compounds with GIPRCNT values below 10 were considered active. Activity score was based on GIPRCNT using the following formula: […]
Score is 0 for GIPRCNT values of 100 or above, 50 for GIPRCNT values of 0, and 100 for GIPRCNT values of -100.
Regarding `Clc1ccc2c(NCCCN3CCOCC3)c3oc4ccc(Cl)cc4c3nc2c1`, the growth was 98.7%.

Take `OC1CCN(CCCOc2c3ccc(Cl)cc3nc3c2oc2ccc(Cl)cc23)CC1`: the growth is -68.4% (active).

In the case of `CC(C)(C)Nc1nc2c(OCCc3ccccc3)cccn2c1-c1ccc(O)cc1`, the growth was 70.4%.

As for `Cc1cccc2sc(/N=C(\N)C(Br)Br)nc12`, the growth was 22%.

With `O=C1C2=C(C(=O)c3c(O)cccc31)C(c1ccco1)c1sc(=O)[nH]c1S2` (stereo not given), the growth was -74.9% (active).

In the case of `N#Cc1c(-c2ccc(Cl)cc2)nc(SCc2ccccc2)nc1N1CCNCC1`, the growth is 89.8%.

For `COc1ccc(-n2c(SCC(=O)Nc3ccc(-c4nc5ccccc5[nH]4)cc3)nc3ccccc3c2=O)cc1`, the growth is -18.3% (active).

As for `N/C(=N\c1nc2c(Br)cccc2s1)C(Br)Br`, the growth is -5.13% (active).

For the molecule `COc1ccc(NC2=C(Cl)C(=O)C(C)=C(C)C2=O)cc1OC`, the growth is 81.2%.

On to `N#Cc1ccc(/C=N/NC(=O)c2[nH]c3ccc(Br)cc3c2-c2ccccc2)s1`, for which the growth is 23.4%.

Consider `O=C1Nc2ccc(Cl)cc2/C1=C/c1ccc(OCC(=O)c2ccc(Br)cc2)cc1`, for which the growth was 83.4%.

Regarding `O=C(N/N=C/c1ccc[nH]1)c1[nH]c2ccc(Br)cc2c1-c1ccccc1`, the growth is 13.4%.

For the molecule `N#Cc1c(-c2ccc(Cl)cc2)nc(SCc2ccc([N+](=O)[O-])cc2)nc1N1CCNCC1`, the growth is 12.5%.

For the molecule `COc1ccccc1C(=O)CSc1nc(Nc2ccc(S(N)(=O)=O)cc2)c2ccccc2n1`, the growth is 88.6%.

In the case of `Clc1ccc(Cc2nnc3sc(-c4cccnc4)nn23)cc1`, the growth is 91.1%.

As for `COc1ccc(C(=O)/C=C/c2ccc(OCc3ccc(C)cc3)c(OC)c2)cc1OC`, the growth was 54.5%.

In the case of `CS(=O)(=O)c1ccc(-c2nc3ccccn3c2/C=N/Nc2nc(-c3ccc(Br)cc3)cs2)cc1`, the growth is 102%.

In the case of `Cc1nc(-c2cc3ccccc3oc2=O)ccc1C(=O)/C=C/c1ccc(Cl)c(Cl)c1`, the growth was 100%.

On to `N#Cc1nc(-c2ccccc2)oc1N1CCC(CO)C1` (stereo not given), for which the growth was 89.4%.

As for `O=C1c2c(c3c4cc(Br)ccc4[nH]c3c3ccc4ccccc4c23)C(=O)N1CCO`, the growth is 72.6%.

For the molecule `Nc1cc(-c2c[nH]c3ccccc23)nc2cc(-c3c[nH]c4ccccc34)nn12`, the growth was 87.5%.

For `O=C1Nc2ccccc2Oc2ccc(S(=O)(=O)CC3CO3)cc21` (stereo not given), the growth was 67.6%.

On to `N[C@@H](Cc1cn(-c2c3ccccc3nc3ccccc23)nn1)C(=O)O`, for which the growth is 93.5%.

In the case of `Cc1ccc(CNS(=O)(=O)/N=C2\NC(=O)NC2=C(Cl)Cl)cc1`, the growth was 77.3%.

With `COc1cccc(-c2nn(-c3ccccc3)cc2-c2ccnc(N3CCN(C(=O)c4ccccc4)CC3)c2)c1`, the growth is 62.4%.

As to `N[C@@H](Cc1cn(-c2ccnc3ccccc23)nn1)C(=O)O`, the growth is 95.4%.

On to `Clc1ccc2oc3c(OCCCn4ccnc4)c4ccccc4nc3c2c1`, for which the growth is 83.1%.

`Cc1ccc2ccc3ccc(C)nc3c2n1.Cc1ccc2ccc3ccc(C)nc3c2n1.Oc1c(Cl)cc(Cl)c2ccc(CN3CCCCC3)nc12.[Ru]`: the growth was -74% (active).

As for `CCOc1ccc2nc(NC(=O)c3ccc(C(F)(F)F)cc3)sc2c1`, the growth is 99.1%.

As for `O=C1[C@H]2Cc3c([nH]c4ccccc34)[C@@H](c3ccc(Br)cc3)N2C(=O)CN1C1CCN(Cc2ccccc2)CC1`, the growth is 84%.

Take `[Cl][Ru].c1ccc(-c2cc(-c3ccccn3)nc(-c3ccccn3)c2)cc1.c1ccc(-c2ccnc3c2ccc2c(-c4ccccc4)ccnc23)cc1`: the growth was -68% (active).

For `N#Cc1nc(-c2ccccc2)oc1S(N)(=O)=O`, the growth is 66.6%.

As to `COc1ccc(/C=N/Nc2ccnc3cc(Cl)ccc23)cc1Cl`, the growth was -86.4% (active).

Turning to `O=C(N/N=C/c1ccc(Br)s1)c1[nH]c2ccc(Br)cc2c1-c1ccccc1`, the growth was 41.7%.

Turning to `CCN1C(=S)N(c2ccccc2)C2NC(=O)N(/N=C/C=C/c3ccccc3OC)C21` (stereo not given), the growth was 81.7%.

Take `Cc1c(Nc2nnc(SCC(=O)Nc3sc4c(c3C#N)CCCC4)s2)c(=O)n(-c2ccccc2)n1C`: the growth is 92.9%.

With `Cc1ccccc1NC(=O)/C=C/c1ccc(OCCOc2ccc3c(C)cc(=O)oc3c2)cc1`, the growth was 91.6%.

As to `Cc1ccc(-c2nc(C(Cl)Cl)nc3cc(-c4ccccc4)nn23)cc1`, the growth is 55.7%.

For the molecule `Nc1nc(N)c2c(n1)NC(c1ccc(C(F)(F)F)cc1)CC(c1ccc(Nc3nc(NCCO)nc(Nc4ccc(Cl)cc4)n3)cc1)=N2` (stereo not given), the growth was -41.5% (active).

Take `COC(=O)C(C)NS(=O)(=O)/N=C1\NC(=O)NC1=C(Cl)Cl` (stereo not given): the growth is 91.9%.
